From PubChem
Most compounds without a hit are left out; they make up all but 6.1% or so of the library.
D3 ag = activates the human D3 dopamine receptor. P35462. D3R DiscoveRx beta-arrestin cells, luminescence, 90 min. max activation, %. 410,000 tested, 0.58% active; in the data active = max activation above about 30%; also: 0% is about no effect
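Agonist mode: compounds and dopamine controls were applied to plated cells for 90 min at 37 degrees C after an overnight attachment at 1500 cells/well. Luminescent read-out followed 30 - 60 minutes at room temperature with DiscoveRx detection reagent.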
D1 antag = antagonists of human D1 dopamine receptor. P21728. HEK293 TREx D1 cells, calcium flux, dopamine EC80; stronger effect = lower value. activity change, negative = inhibition, % at 10 µM. 360,000 tested, 3.2% active. AID 504652; in the data active = activity change below about -30%; also: % is scaled to controls: 0 for no effect and ±100 for the full control effect
Target sequence (P21728 whole entry, looked up): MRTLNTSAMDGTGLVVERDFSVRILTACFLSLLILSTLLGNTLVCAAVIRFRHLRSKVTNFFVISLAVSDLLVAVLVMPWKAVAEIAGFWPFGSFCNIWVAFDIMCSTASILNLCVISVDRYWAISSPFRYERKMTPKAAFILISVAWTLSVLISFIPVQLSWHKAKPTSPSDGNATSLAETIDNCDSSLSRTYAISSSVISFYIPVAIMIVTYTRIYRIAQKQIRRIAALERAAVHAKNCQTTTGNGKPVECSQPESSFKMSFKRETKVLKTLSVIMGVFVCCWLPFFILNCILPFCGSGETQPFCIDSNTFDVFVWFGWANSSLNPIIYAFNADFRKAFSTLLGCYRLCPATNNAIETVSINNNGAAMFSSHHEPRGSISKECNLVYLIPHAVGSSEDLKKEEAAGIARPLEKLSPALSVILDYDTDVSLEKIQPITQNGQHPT
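Antagonism measured as reduced calcium response to an EC80 dopamine addition following 180 s compound pre-read; cells were inducible HEK293 Trex D1 plated overnight at 30 C, read kinetically at 1 cycle/sec.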
D1 potentiator = human D1 dopamine receptor positive modulation; P21728; HEK293 TREx D1 cells, calcium flux, dopamine EC20 potentiation; potentiation, % at 10 µM; 360,000 tested, 0.036% active; AID 504651; in the data active = potentiation above about 30%; also: 0% is about no effect
DRD3 antagonist = D3 dopamine receptor (human) antagonism | P35462 | D3R cells, DiscoveRx beta-arrestin luminescence, antagonist mode; stronger effect = lower value | max response, negative = inhibition, % | 360,000 tested, 2.5% active; in the data active = max response below about -50%; inconclusive = no clear call, values can overlap the other calls; also: % is scaled to controls: 0 for no effect and ±100 for the full control effect
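Cells expressing the human receptor were seeded at 1500 cells/well, incubated overnight at 37 degrees C in 5% CO2, then exposed to library compounds with dopamine controls for 90 minutes at 37 degrees C before luminescent detection.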
D1 agonist = human D1 receptor agonism. P21728. HEK293 T-REx D1 cells, calcium flux, agonist mode. activation, % at 2 µM. 360,000 tested, 1% active. AID 504660; in the data active = activation above about 30%; also: 0% is about no effect
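Tetracycline-induced HEK293 TREx D1 cells, force-coupled to calcium signalling, were dye-loaded with a no-wash calcium kit. Compound was pin-added after a 10 s baseline. Fluorescence was read kinetically at 1 cycle/s for 180 s, with calcium rises flagged as agonism.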
* marks the source's active call; other numbers are inactive results; ? = inconclusive; / = no result shown; ! = not active in a repeat.

SMILES	D3 ag	D1 antag	D1 potentiator	DRD3 antagonist	D1 agonist
Cc1ccc(NC(=O)c2c(C)oc3ccc(O)c(CN4CCN(Cc5ccccc5)CC4)c23)cc1	-12	7	2	/	1
Cc1ccc(/C=C/C(=O)N2CCC(Cc3ccccc3)CC2)cc1	3	-33*	-9	-21	10
CCOc1ccc(NS(=O)(=O)c2ccc3[nH]c4c(c3c2)CCCCC4)cc1	8	-9	-2	/	1
COc1ccc(Cn2c(N)c(C#N)c3nc4ccccc4nc32)cc1	-2	0	-1	23	13
COCCN1C(=O)c2ccccc2C(C(=O)N2CCN(c3ccccn3)CC2)C1c1ccc(F)cc1 (stereo unspecified)	-6	-7	-6	-51*	-2
O=C(O)CCCC(=O)Nc1cccc2cccnc12	-7	-95*	-8	-10	0
Cc1ccc(C(C)n2cc(C(=O)NCc3ccccn3)nn2)cc1 (stereo unspecified)	3	15	-6	-4	33*
COc1ccccc1/C=C/C=N/n1c(-c2ccccc2)n[nH]c1=S	-11	10	-3	-17	4
CN(c1ccccc1)S(=O)(=O)c1nnc(NC(=O)C2CCCCC2)s1	-2	-37*!	-5	-12	7
COc1cccc(N2CC(NC(=O)COc3ccc4ccccc4c3)CC2=O)c1 (stereo unspecified)	-3	/	1	/	-1
O=[N+]([O-])c1ccc(-c2nc(Nc3cccc(O)c3)c3ccccc3n2)cc1	-1	-33*	-9	22	5
CCOC(=O)Cn1c(=O)n(C2CCCCC2)c2nc(-c3ccc(C(C)C)cc3)nc(C(N)=O)c21	4	-51*	0	/	0
COc1ccc(C(=O)CSc2nc(-c3ccccn3)nc(C)c2Cl)cc1	-18	-5	3	-60*	-1
CCOc1ccc(S(=O)(=O)Nc2ccc(C(=O)NCC3(N4CCCCC4)CCCCC3)cc2)cc1	-15	9	2	1	54*
O=S(=O)(c1ccc(Br)cc1)N1CCN(S(=O)(=O)c2ccc3c(c2)OCCO3)CC1	/	14	0	/	0
c1ccc(N2CCN(c3nc(-c4ccccn4)nc4ccccc34)CC2)cc1	-11	0	3	-82*	1
N#Cc1sc2nc(-c3cccs3)cc(-c3ccccc3)c2c1N	29	1	0	49	-1
COc1cc(CNCc2ccccn2)ccc1OCc1ccc(Cl)cc1	-7	-9	-8	-2	24
CCOc1ccc(NC(=O)c2cnn3c2NC(c2cccc(OC)c2)=CC3c2ccccc2)cc1 (stereo unspecified)	11	6	-3	/	4
O=C(Nc1cccc(C(F)(F)F)c1)c1cc(-c2cccs2)on1	-67	-12	-8	-65*	12
Cc1ccc(C(=O)N[C@@H](C)CN2C3=NC[C@H](C)N3C[C@H]2Cc2ccc(O)cc2)cc1Br	/	-65*	-9	/	4
Fc1cccc(Cl)c1CNCCSc1nnnn1-c1ccccc1	-13	-2	0	/	-1
O=C(/C=C/c1ccccc1)NC(NC(=S)Nc1cccc(O)c1)C(Cl)(Cl)Cl (stereo unspecified)	-12	-2	-7	-62*	3
NS(=O)(=O)c1ccc(N2N=C(c3ccccc3)CC2c2ccccc2Br)cc1 (stereo unspecified)	8	/	/	37	/
CCCCS(=O)(=O)CC(O)CSc1nc(-c2ccc(C)cc2)cc(-c2ccccc2)c1C#N (stereo unspecified)	-11	2	0	/	5
SMILES	D3 ag	D1 antag	D1 potentiator	DRD3 antagonist	D1 agonist
CSc1nc(-c2ccccc2)[nH]c(=S)c1C(C)=O	-8	0	0	-93*	2
N#C/C(=C/c1ccncc1)c1nc2ccccc2s1	1	1	-2	?	101*
Cn1cccc1C(=O)NC(=O)COC(=O)c1ccc(S(C)(=O)=O)c([N+](=O)[O-])c1	-13	/	/	-77*	/
COC(C[C@H]1O[C@H]1[C@H](O)[C@H](C)OCc1ccccc1)OC	37*	9	-1	12	4
COc1ccccc1-n1nnnc1SCC(=O)N(C)C1CCS(=O)(=O)C1 (stereo unspecified)	3	-38*	0	-16	1
CC(=O)Nc1nc(N2C(=O)c3ccccc3C2=O)n(-c2ccccc2)n1	-1	5	3	-63*	1
COc1ccccc1OCCSc1nc2ccc([N+](=O)[O-])cc2s1	3	-57*	-14	14	3
CCOC(=O)c1ccc2c(c1)N(Cc1cccc([N+](=O)[O-])c1)C(=O)c1ccccc1S2	-6	-5	2	/	7
CSc1ccc(CN2CCC(CO)(CCOc3ccccc3)CC2)cc1	-18	5	-8	-14	41*
CC(C)(C)c1ccc(C(=O)CCCSC2=C(C#N)C(c3ccco3)C3=C(CCCC3=O)N2)cc1 (stereo unspecified)	-26	-10	-3	-16	6
Cc1ccc(S(=O)(=O)c2cnc(SCC(=O)Nc3cc(C)cc(C)c3)nc2N)cc1	7	-4	7	/	4
O=C(Nc1ccc(Cl)cc1)c1ccc(-n2cccn2)c([N+](=O)[O-])c1	-9	-32*	-3	?	19
Cn1ccc2cc(-c3ccc4ncnc(NCc5cccc(F)c5)c4c3)ccc21	/	6	7	/	2
COc1ccc(CCNCCC(c2ccccc2)c2ccccc2)cc1OC	0	/	/	-29	/
COc1ccc(S(=O)(=O)N2CCN(Cc3ccc4c(c3)OCO4)CC2)cc1C	-7	-16	-5	/	0
Cc1ccccc1C(=O)NCCN1CCC(n2c(=O)[nH]c3ccccc32)CC1	-11	/	/	-109*	/
CCOC(=O)c1ccc(NC(=S)N2CCSC2c2ccc(OC)cc2)cc1 (stereo unspecified)	-7	19	10	?	40*
COc1cccc2sc(NC(=O)c3ccc(S(=O)(=O)N4CCC(C)CC4)cc3)nc12	10	1	1	/	2
CN(CC(=O)Nc1ccc(Cl)cc1)C(=O)c1ccc(S(=O)(=O)Nc2ccccc2)cc1	-12	-16	-3	-6	6
O=C1CSC2(C(=O)N(Cc3ccccc3F)c3ccccc32)N1c1cccc(C(F)(F)F)c1 (stereo unspecified)	-16	-2	0	/	2
COCc1ccc(C(=O)N2CCCC(C(=O)c3ccc(SC)cc3)C2)s1 (stereo unspecified)	-12	-36*	1	-13	7
COc1ccc(S(=O)(=O)N(CCCN2CCOCC2)Cc2cccc(OC)c2OC)cc1	-12	0	-1	-76*	1
COc1ccc(-c2nn(-c3ccccc3)cc2/C=N/NC(=O)c2cccc(S(=O)(=O)Nc3ccccc3Cl)c2)cc1	-4	-36*	-14	-15	2
COCCNC(=O)c1ccc(-n2c(-c3ccccc3)cc3c2CCCCC3)cc1	-18	-18	-5	/	39*
CC(NCc1ccc(N(C)C)cc1)C1CC2CCC1C2 (stereo unspecified)	-5	-22	4	-70*	6
CC(NC(=O)C(=O)Nc1c2c(nn1-c1ccccc1)CSC2)c1ccccc1 (stereo unspecified)	-6	/	-2	/	6
Cn1[nH]c(C(F)(F)F)c(C=Nc2ccc(Cl)cc2)c1=O	-4	0	7	-63*	1
